This is an account of results in PubChem BioAssay (EPA / NIEHS).

Test [1] can be described thus: IUF_NPC2c_oligodendrocyte_migration_120hr: Leibniz Research Institute for Environmental Medicine (IUF) 120-hour Neural Progenitor Cell Migration Assay for Oligodendrocyte Migration (NPC2c) (AID 2284297).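 Further: O4-positive oligodendrocyte migration distance divided by radial glia migration distance.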 The method, boiled down: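 Exposure runs 5 days from differentiation onset at 37C, seven concentrations plus solvent control, DMSO at most 0.1%, applied to primary hNPC spheres on laminin. After fixation, O4 immunostaining gives oligodendrocyte distance from the sphere core, relative to radial glia migration.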

A short description of test [2]: IUF_NPC2a_radial_glia_migration_120hr: Leibniz Research Institute for Environmental Medicine (IUF) 120-hour Neural Progenitor Cell Migration Assay for Radial Glia Migration (NPC2a) (AID 2284298). In outline:
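Migration distance in um, sphere core edge to migration-area edge, derived by nuclei-density algorithm from Hoechst images after 120 h compound exposure. Primary hNPC spheres differentiated on poly-D-lysine/laminin in N2 medium, 37C; medium half-replaced day 3.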

Test [3] can be described thus: IUF_NPC2a_radial_glia_migration_72hr: Leibniz Research Institute for Environmental Medicine (IUF) 72-hour Neural Progenitor Cell Migration Assay for Radial Glia Migration (NPC2a) (AID 2284299). In outline: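 Readout: mean of four manual brightfield measurements of radial glia migration distance (um) at 72 h. hNPC spheres (0.3 mm) exposed to 7 compound concentrations plus solvent control on PDL/laminin, 37C, 5% CO2; activity fitted relative to DMSO.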

Test [4] is described as follows: IUF_NPC2b_neuronal_migration_120hr: Leibniz Research Institute for Environmental Medicine (IUF) 120-hour Neural Progenitor Cell Migration Assay for Neuron Migration (NPC2b) (AID 2284300). The method, boiled down: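 TUBB3-positive neurons are imaged after 120 h of differentiation, and their mean distance from the sphere edge is normalised to radial glia migration. Single 0.3 mm fetal hNPC spheres on poly-D-lysine/laminin received 7 compound concentrations, ≤0.1% DMSO, refreshed at day 3.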

Test [5] can be described thus: IUF_NPC3_neuronal_differentiation_120hr: Leibniz Research Institute for Environmental Medicine (IUF) 120-hour Neuronal Differentiation Assay (NPC3) (AID 2284301). In outline: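 Neuronal differentiation of primary human neural progenitors measured by high-content imaging: percent TUBB3+ of Hoechst+ nuclei within migrated area at 120 h, seven-point serial dilution plus solvent control, gain or loss relative to DMSO.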

Test [6] in a line: IUF_NPC4_neurite_length_120hr: Leibniz Research Institute for Environmental Medicine (IUF) 120-hour Neuronal Morphology Assay for Neurite Length (NPC4) (AID 2284302). In outline: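 Neurons from differentiating human fetal neural progenitor spheres are scored for average neurite length after five days of compound exposure. Fitting uses DMSO as negative control.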
Test [7] can be described thus: IUF_NPC5_oligodendrocyte_differentiation_120hr: Leibniz Research Institute for Environmental Medicine (IUF) 120-hour Oligodendrocyte Differentiation Assay (NPC5) (AID 2284304; active means hit-call score of the fitted dose curve at least 0.9, where 1 is the maximum;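 further: primary human fetal neural progenitor spheres plated to migrate and differentiate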). In outline:
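Oligodendrocyte differentiation scored as O4-positive cells, found by CNN image analysis, as percent of Hoechst-stained nuclei in the migration area. Scoring followed 5 days of exposure of plated hNPC neurospheres differentiating in DMEM/F12 N2 medium at 37C, with compound refreshed at day 3.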

Test [8] can be described thus: IUF_NPC4_neurite_area_120hr: Leibniz Research Institute for Environmental Medicine (IUF) 120-hour Neuronal Morphology Assay for Neurite Area (NPC4) (AID 2284305; active means hit-call score of the fitted dose curve at least 0.9, where 1 is the maximum). The method, boiled down: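 Endpoint at 120 h: automated imaging of TUBB3/Hoechst-stained differentiating human neural progenitor spheres, neurite area per neuron from skeletonization. DMSO solvent control, not above 0.1%, set the baseline; medium was half-replaced on day 3.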

Test [9] in a line: IUF_NPC2-5_cytotoxicity_72hr: Cytotoxicity Assessment at 72 hours in the Leibniz Research Institute for Environmental Medicine (IUF) Neural Progenitor Cell Migration and Differentiation Assay for Cytotoxicity (NPC2-5) (AID 2284306; active means hit-call score of the fitted dose curve at least 0.9, where 1 is the maximum;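 further: LDH release into supernatant measured by resorufin fluorescence marking membrane damage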). In outline: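 Primary human neural progenitor spheres migrate and differentiate on laminin. Compound is present from the start of differentiation, with DMSO kept at or below 0.1%. At 72 h, supernatant LDH is quantified fluorometrically, with values fitted in the positive direction.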

A short description of test [10]: IUF_NPC2-5_cytotoxicity_120hr: Cytotoxicity Assessment at 120 hours in the Leibniz Research Institute for Environmental Medicine (IUF) Neural Progenitor Cell Migration and Differentiation Assay (NPC2-5) (AID 2284307; active means hit-call score of the fitted dose curve at least 0.9, where 1 is the maximum;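 on AC50: LDH released into supernatant as membrane damage marker via resorufin fluorescence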). The method, boiled down:
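Membrane-integrity loss measured as LDH activity in medium supernatant via resazurin-to-resorufin fluorescence after 120 h exposure. hNPC spheres from GW 16-19 fetal cortex differentiated on poly-D-lysine/laminin, 37C, medium half-refreshed day 3; seven concentrations, DMSO max 0.1%.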

The nature of test [11]: IUF_NPC2-5_cell_number_120hr: Cell Number Assessment at 120 hours in the Leibniz Research Institute for Environmental Medicine (IUF) Neural Progenitor Cell Migration and Differentiation Assay (NPC2-5) (AID 2284308).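 Further: count of Hoechst-stained nuclei in migration zone around plated human neural progenitor spheres.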 In outline:
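Counting of all Hoechst-stained nuclei in the migration area at 120 h, versus DMSO control. Primary hNPC spheres differentiated on poly-D-lysine/laminin in N2 medium at 37C, dosed from day 0 (7 concentrations, DMSO ≤0.1%), half-refed day 3.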

Test [12] can be described thus: IUF_NPC2-5_viability_120hr: Viability Assessment at 120 hours in the Leibniz Research Institute for Environmental Medicine (IUF) Neural Progenitor Cell Migration and Differentiation Assay (NPC2-5) (AID 2284312). The method, boiled down:
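Human fetal (GW 16-19) neural progenitor spheres of 0.3 mm were plated on poly-D-lysine/laminin in N2 differentiation medium and exposed from day 0 for 120 h, with half-medium refresh at day 3. Viability was read as alamar blue resazurin-to-resorufin fluorescence against DMSO.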

Test [13] in a line: CCTE_Mundy_HCI_iCellGluta_NOG_NeuriteLength: CCTE's Neurite Outgrowth Assay in iCellGluta cells for Neurite Length, Mundy Lab (AID 2284318; active means hit-call score of the fitted dose curve at least 0.9, where 1 is the maximum). The method, boiled down: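 Automated high-content imaging of betaIII-tubulin (Alexa Fluor-488) and Hoechst-stained cells gave neurite length, normalized to the DMSO baseline.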
Test [14] can be described thus: CCTE_Deisenroth_5AR_NBTE_donor: CCTE's 5alpha-reductase NanoBRET Target Engagement Assay […], Deisenroth Lab (AID 2284319). Conditions: actives raise or lower the signal. In outline:
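In this secondary endpoint, donor luminescence from SRD5A2-NanoLuc in transfected HEK293T flags artifacts. Test chemical (10 nM - 29.9 uM) is present five hours, tracer the last two; mock-tracer wells run plate-matched; data fitted bidirectionally against DMSO.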
On the technique in general: BRET reads energy transfer from a luciferase to a nearby fluorophore.

A short description of test [15]: VALA_TUBIPS_Agonist_TubuleLength: VALA Sciences human iPS-derived Endothelial Tubule Formation (TUBIPS) Agonism Assay (AID 2284311; active means hit-call score of the fitted dose curve at least 0.9, where 1 is the maximum). In outline:
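Agonist-mode readout is the gain in imaged tubule length versus DMSO baseline. It was measured by fluorescence high-content imaging 72 h after dosing human iPSC-derived endothelial cells.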

The nature of test [16]: VALA_TUBIPS_Antagonist_TubuleLength: VALA Sciences human iPS-derived Endothelial Tubule Formation (TUBIPS) Antagonist Assay (AID 2284313; active means hit-call score of the fitted dose curve at least 0.9, where 1 is the maximum). In outline:
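Tubule length was quantified by high-content imaging of CD31- and nuclear-stained cells, with 0.1% DMSO as neutral and 100 uM suramin as inhibition control. Compounds were applied for 3 days, in 10 ng/ml VEGF, to cultures pre-grown 3 days.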

Test [17] in a line: VALA_MIGHUV2_Bcatenin: VALA Sciences human Umbilical Vein Endothelial Cell Migration (MIGHUV) Assay, Nuclear Translocation of beta-Catenin after Recovery (AID 2284315; active means hit-call score of the fitted dose curve at least 0.9, where 1 is the maximum). The method, boiled down:
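Nuclear beta-catenin imaged by immunofluorescence with Hoechst counterstain in fixed HUVEC, 24 h after scratch wounding and chemical addition. Six-point concentration-response in triplicate; activity scored as signal increase over 0.1% DMSO vehicle.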

The nature of test [18]: VALA_MIGHUV2_WoundArea: VALA Sciences human Umbilical Vein Endothelial Cell Migration (MIGHUV) Assay, Area of Scratch Wound after Recovery (AID 2284316; active means hit-call score of the fitted dose curve at least 0.9, where 1 is the maximum). In outline:
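Wound-area endpoint read by fluorescence imaging of Hoechst-stained nuclei after a 24 h recovery period following scratch of HUVEC monolayers (9000 cells/well). Chemicals dosed within 30 min post-scratch, triplicate 6-point series, 0.1% DMSO vehicle; Cytochalasin D positive control.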

For the next test, the system named is IYD (gene 389434). Description: CCTE_GLTED_hIYD: CCTE's human Iodotyrosine Deiodinase (xIYD) Inhibition Assay, Great Lakes Toxicology and Ecology Division (GLTED) Lab (AID 2284317; active means hit-call score of the fitted dose curve at least 0.9, where 1 is the maximum;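 further: cell-free human IYD enzyme made in baculovirus insect cells; iodide freed from monoiodotyrosine measured by cerium arsenite color change at 420 nm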). In outline:
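Cell-free; baculovirus/insect-cell hIYD + MIT substrate + chemical, 3 h. Dowex column cleanup, then Ce4+/As3+ Sandell-Kolthoff read at A420 nm. Triplicate plates; normalized to 3-nitro-L-tyrosine (positive) and DMSO/NaOH (solvent).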

Records with an inconclusive call do not appear. Calls of active or inactive are those of the source. How the source made its calls, unless noted: active means hit-call score of the fitted dose curve at least 0.9, where 1 is the maximum; inactive means score below 0.9.

The AC50 is the concentration at which the activity in the assay is half-maximal. Turning to `Cc1cc(C(F)(C(F)(F)F)C(F)(F)F)ccc1NC(=O)c1cccc(I)c1C(=O)NC(C)(C)CS(C)(=O)=O`, the call in test [1], in test [2], in test [3], in test [4], in [5] and in [6] was inactive. In addition, the compound was called inactive in test [8], in [9], in [11], in [12] and in [13]. Further, the concentration at half-maximal activity (AC50) in test [7] was 4.22 µM (active); in [10] it was 1.5 µM (active).
Regarding `N#CCCC(Br)(C#N)CBr` (stereo not drawn), the half-maximal activity concentration (AC50) in test [14] is 62.1 µM (active).
As for `Nc1ncn[nH]1`, the compound was classed as inactive in test [15], in test [16], in test [17] and in [18].
For the compound `O=S1OC[C@@H]2[C@H](CO1)[C@]1(Cl)C(Cl)=C(Cl)[C@@]2(Cl)C1(Cl)Cl` (stereo partly drawn), the outcome in test [1], in test [2], in test [3], in test [4], in test [5] and in [6] was inactive. Moreover, the call in test [8], in test [9], in test [10], in test [11] and in test [12] was inactive. The AC50 in [7] was 0.789 µM (active).
Turning to `O=c1[nH]c(=O)n(Cl)c(=O)n1Cl`, in test [14], the result was inactive.
Turning to `OC(Cc1ccccc1Cl)(Cn1[nH]cnc1=S)C1(Cl)CC1` (stereo not drawn), the result in test [1], in test [4], in test [9], in test [11] and in [13] was inactive. Also, the concentration at half-maximal activity (AC50) in test [2] was 43 µM (active); in test [3] it was 36 µM (active); in test [5], 17.5 µM (active); in test [6], 36.1 µM (active); in test [7] it was 0.507 µM (active); in test [8], 40.3 µM (active). Moreover, the results for the AC50 in [10] and in [12] were 126 µM (active) and 35.8 µM (active), respectively.
Regarding `CCCCCCCCCCCCc1cccc(S(=O)(=O)O)c1`, in the test on IYD (gene 389434), the AC50 is 89.9 µM (active).
`CS(=O)(=O)c1ccc(C(=O)C2C(=O)CCCC2=O)c(Cl)c1COCC(F)(F)F`: the compound was called inactive in test [1], in [2], in test [3], in test [4], in test [5] and in test [6]. Further, the outcome in test [7], in test [8], in test [9], in test [10], in test [11] and in test [12] was inactive. Moreover, the AC50 in test [13] is 25 µM (active).
`O=c1nc(O)n(Cl)c(=O)n1Cl`: the call in test [14] was inactive.
As to `O=[N+]([O-])c1ccccc1O`, in test [14], the call was inactive.
The same measure, in the same setting: for `CC(=Cc1ccccc1)[N+](=O)[O-]` the value was “inactive”.
With `O=S1(=O)OC(c2cc(Br)c(O)c(Br)c2)(c2cc(Br)c(O)c(Br)c2)c2ccccc21`, the AC50 with IYD (gene 389434) is 117 µM (active). Further, the outcome in [14] was inactive.
